According to article PMC5540273 (PLoS ONE, 2017):

Assays:
Conditions in all cases: concentration: 1 μM, replicates: in singlicate; n = 1
EPHB4 = tested on: EPHB4
EPHB6 = tested on: EPHB6
ERBB2 = tested on: ERBB2
ERBB3 = tested on: ERBB3
ERBB4 = tested on: ERBB4
ERK1 = tested on: T1, ERK1
T1 construct: gene MAPK3

ERK2 = tested on: T2, ERK2
T2 construct: gene MAPK1

ERK3 = tested on: T3, ERK3
T3 construct: gene MAPK6

ERK4 = tested on: T4, ERK4
T4 construct: gene MAPK4

ERK5 = tested on: T5, ERK5
T5 construct: gene MAPK7

ERK8 = tested on: T6, ERK8
T6 construct: gene MAPK15

ERN1 = tested on: ERN1
FAK = tested on: T7, FAK
T7 construct: gene PTK2

FER = tested on: FER
FES = tested on: FES
FGFR1 = tested on: FGFR1
FGFR2 = tested on: FGFR2
FGFR3 = tested on: FGFR3
FGFR4 = tested on: FGFR4
FGR = tested on: FGR
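Note: KINOMEscan kinase panel screen.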

Row | SMILES | %Inh (EPHB4) [%] | %Inh (EPHB6) [%] | %Inh (ERBB2) [%] | %Inh (ERBB3) [%] | %Inh (ERBB4) [%] | %Inh (ERK1) [%] | %Inh (ERK2) [%] | %Inh (ERK3) [%] | %Inh (ERK4) [%] | %Inh (ERK5) [%] | %Inh (ERK8) [%] | %Inh (ERN1) [%] | %Inh (FAK) [%] | %Inh (FER) [%] | %Inh (FES) [%] | %Inh (FGFR1) [%] | %Inh (FGFR2) [%] | %Inh (FGFR3) [%] | %Inh (FGFR4) [%] | %Inh (FGR) [%]
1 | Cc1ccc(NC(=O)Nc2ccc(Cl)cc2)cc1-c1ccc(C(=O)Nc2ccncc2)cc1 [GSK1398472] | 23 | 2 | 25 | 0 | 0 | 0 | 0 | 15 | 3 | 0 | 0 | 0 | 0 | 15 | 0 | 0 | 39 | 13 | 14 | 18
2 | COC(=O)c1cccc(NC(=O)NC2CCN(c3ccnc(Nc4ccc(OC)cc4)n3)C2)c1 (centres unmarked) [GSK1379746] | 19 | 37 | 65 | 24 | 23 | 0 | 0 | 5 | 2 | 6 | 0 | 5 | 0 | 13 | 0 | 0 | 0 | 0 | 4 | 11
3 | Nc1nccc(-c2c(-c3ccc(F)cc3)ncn2C2CCN(Cc3ccccc3)CC2)n1 [SB-219980] | 17 | 58 | 18 | 0 | 19 | 0 | 21 | 0 | 0 | 0 | 0 | 41 | 0 | 0 | 23 | 0 | 0 | 0 | 0 | 18
4 | Cc1nccc(-c2c(-c3ccc(F)cc3)ncn2CCCN2CCOCC2)n1.Cl [SB-282975] | 0 | 15 | 0 | 34 | 0 | 6 | 8 | 0 | 96.5 | 25 | 9 | 0 | 35 | 26 | 12 | 38 | 22 | 33 | 0 | 0
5 | COc1cc2ncnc(Nc3cccc(Br)c3)c2cc1OC.Cl [GI230329] | 21 | 3 | 97.1 | 41 | 72 | 0 | 0 | 6 | 22 | 0 | 0 | 2 | 0 | 31 | 0 | 0 | 22 | 11 | 0 | 26
6 | CCc1ccc(-c2ccc3c(c2)-c2n[nH]cc2S(=O)(=O)N3C)cc1 | 8 | 0 | 40 | 15 | 0 | 0 | 7 | 0 | 0 | 5 | 0 | 0 |  | 6 | 2 | 6 | 0 | 0 | 0 | 9
7 | Fc1ccc(-c2nc3n(c2-c2ccncc2)CCS3)cc1 [GI98581] | 2 | 7 | 0 | 3 | 8 | 10 | 25 | 5 | 0 | 0 | 0 | 28 | 0 | 13 | 0 | 0 | 0 | 20 | 0 | 21
8 | CN1c2ccc(-c3ccc(C(N)=O)cc3)cc2-c2[nH]ncc2S1(=O)=O | 18 | 23 | 12 | 14 | 14 | 0 | 4 | 0 | 0 | 0 | 17 | 0 |  | 8 | 11 | 5 | 0 | 0 | 0 | 20
9 | COc1ccc2cc(-c3nc(-c4ccccc4C(C)C)[nH]c3-c3ccncc3)ccc2c1 [SB-660566] | 6 | 0 | 5 | 0 | 52 | 0 | 0 | 0 | 15 | 0 | 0 | 14 | 0 | 0 | 0 | 0 | 12 | 13 | 20 | 21
10 | CC(=O)c1c(C)c2cnc(Nc3ccc(N4CCNCC4)cn3)nc2n(C2CCCC2)c1=O | 23 | 17 | 9 | 0 | 0 | 0 | 0 | 89 | 25 | 0 | 17 | 0 | 0 | 4 | 0 | 2 | 0 | 0 | 0 | 20
11 | Cl.Cl.Cl.N#Cc1ccc(CCNc2nccc(-c3cccc(CN4CCNCC4)c3)n2)cc1 [GSK2137462] | 16 | 1 | 0 | 0 | 0 | 0 | 0 | 31 | 4 | 0 | 28 | 25 | 56 | 4 | 6 | 0 | 10 | 17 | 22 | 23
